# Test results published in PubChem BioAssay (NCATS).
# “And” between values parts separate entries of the source, which are not always exact repeats. Equal values may be shown once. Inconclusive results are not listed. Entries that show only a call come without a potency. The source made the active and inactive calls. Unless noted, the call rests on the fitted dose curve.
# Key:
# [1] = qHTS for Inhibitors of the Functional Ribonucleoprotein Complex (vRNP) of Lassa (LASV) Arenavirus: LASV Primary Screen - GLuc reporter signal (AID 1347082; calls by dose curve; tested in HEK293 reporter line; further: nearly all actives have a fitted effect of over 60% in size; further: potency means the concentration at half of the fitted maximal effect)
# [2] = qHTS for Inhibitors of the Functional Ribonucleoprotein Complex (vRNP) of Lassa (LASV) Arenavirus: Viability assay - alamar blue signal for LASV Primary Screen (AID 1347083; calls by dose curve; tested in HEK293 reporter line; further: nearly all actives have a fitted effect of over 80% in size; further: potency means the concentration at half of the fitted maximal effect)
# [3] = qHTS for Inhibitors of the Functional Ribonucleoprotein Complex (vRNP) of Lymphocytic Choriomeningitis Arenaviruses (LCMV): Viability assay - alamar blue signal for LCMV Primary Screen (AID 1347085; calls by dose curve; tested in HEK293 reporter line; further: nearly all actives have a fitted effect of over 80% in size; further: potency means the concentration at half of the fitted maximal effect)
# [4] = Primary qHTS for inhibitors of SARS-S pseudo-typed particle cell entry (AID 1479145); further: nearly all actives have a fitted effect of over 45% in size
# [5] = Primary qHTS for Huh7 cytotoxicity: counterscreen for inhibitors of MERS-S pseudotyped particle cell entry (AID 1479147); conditions: outcome: dose series up to 57.1 µM unless noted
# [6] = Primary qHTS for Vero E6 cytotoxicity: counterscreen for inhibitors of SARS-S pseudo-typed particle cell entry (AID 1479150); conditions: outcome: dose series up to 57.1 µM unless noted
# [7] = Confirmatory qHTS for VERO E6 Cytotoxicity Assay: Counterscreen for SARS-CoV-2 CPE Assay (AID 1508605); further: nearly all actives have a fitted effect of over 60% in size
# [8] = Confirmatory qHTS for activators (rescue) of SARS-CoV-2 Cytopathic Effect (CPE) (AID 1508606); further: potency means the concentration at half of the fitted maximal effect; nearly all actives have a fitted effect of over 70% in size
# [9] = Confirmatory qHTS to identify inhibitors of SARS-CoV-2 cell entry (AID 1645844); further: nearly all actives have a fitted effect of over 45% in size
# Procedure, shortened: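 HEK293-ACE2, overnight seeding; cpd 1 h, 37C/5% CO2; + SARS-CoV-2-S MLV PP (Wuhan-Hu-1, ΔC19); 48 h; Bright-Glo luminescence. Data normalised to S PP and bald PP wells.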
# [10] = Cytotoxicity counterscreen for inhibitors of SARS-CoV-2 cell entry (AID 1645845); further: nearly all actives have a fitted effect of over 50% in size
# Procedure, shortened: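 Counterscreen run in the same HEK293-ACE2 line as the pseudotyped-particle entry assay, without particles. Viability after 48 h at 37 C was read as ATP luminescence, scaled between cell-containing and cell-free wells.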
# [11] = molecular target: Alpha-galactosidase (Coffea arabica) (UniProt Q42656); experiment: Counterscreen for Glucocerebrosidase Inhibitors: qHTS Assay for Coffee Bean alpha-Galactosidase at pH 4.5 (AID 957; active means well fitted curve in the direction sought with a large enough effect; an effect the other way counts as inactive or inconclusive)
# Procedure, shortened: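 Fluorogenic qHTS at pH 4.5 (citrate buffer with Tween-20): 2 nM enzyme, 80 uM 4-MU-alpha-galactoside substrate, compound titrated 0.7 nM to 77 uM, 20 min room temperature. Glycine/NaOH stop; 4-MU read Ex 365/Em 440; Hill-equation AC50 against no-enzyme and enzyme controls.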
# [12] = molecular target: Alpha-galactosidase (Coffea arabica) (UniProt Q42656); experiment: Counterscreen for Glucocerebrosidase Inhibitors: qHTS Assay for Coffee Bean alpha-Galactosidase at pH 5.9 (AID 998; active means well fitted curve in the direction sought with a large enough effect; an effect the other way counts as inactive or inconclusive)
# Procedure, shortened: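 Enzyme 2 nM + cpd (0.7 nM–77 uM titration) + 4-MU-alpha-Gal 80 uM, pH 5.9 citrate/Tween-20, RT 20 min, NaOH/glycine stop pH 10, fluor 365/440. Normalized to no-enzyme and full-activity controls; Hill-fit AC50.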
# [13] = Inducers of the Endoplasmic Reticulum Stress Response (ERSR) in human glioma: Validation (AID 504836; active means well fitted curve in the direction sought with a large enough effect; an effect the other way counts as inactive or inconclusive)
# Procedure, shortened: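 Stably transfected U87-MG glioma cells carrying a GRP78-based luciferase sensor; 16 h compound incubation. Luminescence end-point read 10 min after Bright-Glo addition at room temperature.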
# [14] = molecular target: Nucleoprotein (Lymphocytic choriomeningitis virus (strain Armstrong)) (UniProt P09992); experiment: qHTS for Inhibitors of the Functional Ribonucleoprotein Complex (vRNP) of Lymphocytic Choriomeningitis Arenaviruses (LCMV): LCMV Primary Screen - GLuc reporter signal (AID 1347086); further: nearly all actives have a fitted effect of over 70% in size; further: potency means the concentration at half of the fitted maximal effect
# [15] = Primary qHTS to identify inhibitors of SARS-CoV-2 cell entry (AID 1645846); conditions: activity change, negative = inhibition: at 57.1 µM (top of the series) unless noted; further: nearly all actives have a fitted effect of over 45% in size
# Procedure, shortened: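 HEK293-ACE2 (Expi293F, stable hACE2), 1500 cells/well, o/n 37C; cpd 23 nL pin, 1 h; MLV-PP w/ SARS-CoV-2-S (Wuhan-Hu-1, Δ19 C-term); 48 h 37C; Bright-Glo luminescence; normalized vs S-PP and bald PP.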
# [16] = Primary qHTS for inhibitors of MERS-S pseudo-typed particle cell entry (AID 1479149); further: nearly all actives have a fitted effect of over 60% in size
# [17] = molecular target: Cytochrome P450 1A2 (Homo sapiens) (UniProt P05177); experiment: p450-cyp1a2 (AID 410); further: potency means the concentration at half of the fitted maximal effect
# Procedure, shortened: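 Luminescent demethylation readout: Luciferin-ME (100uM, equal to Km) turned over by 20nM CYP1A2 for 60 min at room temperature after NADPH regeneration addition, following 10 min compound preincubation. Normalization used 57 uM furafylline as full inhibition.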
# [18] = molecular target: Glucocorticoid receptor (Homo sapiens) (UniProt P04150); experiment: GR-GFP Redistribution (AID 450;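 active means compounds whose dose series gives a full or clear partial fitted curve of increased nuclear translocation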; further: potency means the concentration at half of the fitted maximal effect); conditions: U2OS GR-GFP nuclear translocation, laser cytometry, 2 h
# [19] = molecular target: Glucocorticoid receptor (Homo sapiens) (UniProt P04150); experiment: GR-EFC Redistribution (AID 451); conditions: CHO-K1 GR-EFC translocation, beta-gal luminescence, 2 h; further: potency means the concentration at half of the fitted maximal effect
# Procedure, shortened: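 CHO-K1 cells expressing nuclear EA and GR-ED fragments of b-gal; compounds titrated up to 46 uM final, 2 h at 37 C. GR nuclear translocation read as complemented b-gal luminescence after 1 h RT detection.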
# [20] = molecular target: Mitogen-activated protein kinase 10 (Mus musculus) (UniProt Q61831); experiment: JNK3 AlphaScreen Assay (AID 530; active means well fitted curve in either direction with a large enough effect, not every such curve was filed as active;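 further: kinase came from lysate of stimulated human HepG2 cells; signal reports phosphorylation of biotinylated GST-cJun 1-79 at Ser73 with 10 µM ATP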)
# Procedure, shortened: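 Activity was read by AlphaScreen after JNK3-containing HepG2 lysate (cytokine pre-activated) phosphorylated biotinylated GST-cJun with 10 uM ATP at room temperature. Phospho-Ser73 cJun antibody with Protein-A acceptor beads provided detection.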
# [21] = molecular target: 3',5'-cyclic-AMP phosphodiesterase 4B (Homo sapiens) (UniProt Q07343); experiment: qHTS Assay for Inhibitors of PDE-IV (AID 607; active means well fitted activation curve with a large enough effect in the main read-out, with a control signal flat, not every such curve was filed as active)
# Procedure, shortened: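 Live HEK293 cells with a modified cyclic nucleotide-gated (CNG) channel report intracellular cAMP via membrane-potential dye fluorescence (ex 535/em 590 nm). Endogenous PDE-IV was targeted. Compounds were tested at up to 22.9 uM final; RO 20-1724 100 uM served as control.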
# [22] = molecular target: Cytochrome P450 2C9 (Homo sapiens) (UniProt P11712); experiment: qHTS Assay for Inhibitors and Substrates of Cytochrome P450 2C9 (AID 883; active means well fitted curve in the direction sought with a large enough effect; an effect the other way counts as inactive or inconclusive; further: nearly all actives have a fitted effect of over 60% in size)
# Procedure, shortened: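 Human CYP2C9 (10nM) with Luciferin-H at 100uM (its KM) in 25mM KPO4; compound preincubated 10 min at 37C, then NADPH regeneration for 60 min at 37C. Luciferin read by luminescence after detection reagent; normalized to 57uM sulphaphenazole as full inhibition.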
# [23] = molecular target: Cytochrome P450 3A4 (Homo sapiens) (UniProt P08684); experiment: qHTS Assay for Activators of Cytochrome P450 3A4 (AID 885; active means well fitted curve in the direction sought with a large enough effect; an effect the other way counts as inactive or inconclusive; further: nearly all actives have a fitted effect of over 65% in size)
# Procedure, shortened: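 Using 20nM recombinant human CYP3A4 in potassium phosphate (200mM), substrate Luciferin-PPXE at 25uM, luminescent luciferin detection followed a 60-min RT NADPH reaction; data scaled to 57 uM ketoconazole.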
# [24] = molecular target: Cytochrome P450 2D6 (Homo sapiens) (UniProt P10635); experiment: qHTS Assay for Inhibitors and Substrates of Cytochrome P450 2D6 (AID 891; active means well fitted curve in the direction sought with a large enough effect; an effect the other way counts as inactive or inconclusive)
# Procedure, shortened: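 Luminescent read-out of luciferin formed by 5 nM human CYP2D6 demethylating 30 uM Luciferin-ME EGE (Km level) over 60 min at room temperature after NADPH regeneration addition. Data normalized to full inhibition by 1.43 uM quinidine.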
# [25] = molecular target: Cytochrome P450 2C19 (Homo sapiens) (UniProt P33261); experiment: qHTS Assay for Inhibitors and Substrates of Cytochrome P450 2C19 (AID 899; active means well fitted curve in the direction sought with a large enough effect; an effect the other way counts as inactive or inconclusive; further: nearly all actives have a fitted effect of over 60% in size)
# Procedure, shortened: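 5 nM human CYP2C19 with 10uM Luciferin-H EGE (at KM) in 50mM KPO4, compound preincubated 10 min at 37C, then NADPH regeneration for 60 min at 37C. Luciferin read by luminescence after detection reagent; normalized to 57uM ketoconazole as full inhibition.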
# [26] = Confirmation and Secondary Assay for Modulators of Hemoglobin Beta Chain Splicing at IVS2 654 locus (AID 910; active means well fitted curve in the direction sought with a large enough effect; an effect the other way counts as inactive or inconclusive;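 further: HeLa cells stably carrying EGFP split by mutant beta-globin IVS2-654 intron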)
# Procedure, shortened: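 HeLa cells stably expressing EGFP interrupted by β-globin IVS2-654 intron, seeded overnight in Opti-MEM/2% FCS, then treated 2 days at 37 °C. Restored splicing read as total peak GFP intensity per well by laser scanning cytometry (488 nm excitation, 500–520 nm emission); 500 nM antisense PNA as control.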
# [27] = Confirmation and Secondary Assay for Modulators of Hemoglobin Beta Chain Splicing at IVS2 705 locus (AID 930; active means well fitted curve in the direction sought with a large enough effect; an effect the other way counts as inactive or inconclusive;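 further: HeLa cells stably expressing the EGFP-705 splicing reporter; GFP fluorescence per well restored by corrected splicing of the IVS2-705 intron in EGFP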)
# Procedure, shortened: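 Stable HeLa line with EGFP disrupted by mutant beta-globin intron 2 (705). Overnight attachment, then 2 days of compound at 37C, 5% CO2. Signal: peak GFP intensity summed over objects 5-250 µm.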
# [28] = molecular target: DNA dC->dU-editing enzyme APOBEC-3G (Homo sapiens) (UniProt Q9HC16); experiment: qHTS for inhibitors of Vif-A3G interactions: Validation (AID 588379; active means well fitted curve in the direction sought with a large enough effect; an effect the other way counts as inactive or inconclusive)
# Procedure, shortened: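 Yellow fluorescence (Ex 488, Em 500-530) of Vif-coexpressing HeLa A3G-eYFP cells, scanned by Acumen cytometer, reports blocked A3G degradation. Cells plated at 700/well overnight at 37 deg C before compound addition, then a further overnight compound incubation at 37 deg C.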
# [29] = system: Zika virus NS2B-NS3 protease; experiment: Primary screen GU AMC qHTS for Zika virus inhibitors (AID 1347154; active means well fitted curve in the direction sought with a large enough effect; an effect the other way counts as inactive or inconclusive; further: nearly all actives have a fitted effect of over 70% in size)
# Procedure, shortened: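 Unlinked Zika NS2B hydrophilic domain–NS3 protease complex at 25 nM in 10 mM Tris-HCl pH 8.0, 0.01% Tween 20, with an AMC peptide substrate. Fluorescence change (340/450 nm) over 15 min at room temperature, normalized to controls, fitted to 4-parameter Hill.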
# Alpha-galactosidase (Coffea arabica), sequence (Q42656 whole entry, looked up): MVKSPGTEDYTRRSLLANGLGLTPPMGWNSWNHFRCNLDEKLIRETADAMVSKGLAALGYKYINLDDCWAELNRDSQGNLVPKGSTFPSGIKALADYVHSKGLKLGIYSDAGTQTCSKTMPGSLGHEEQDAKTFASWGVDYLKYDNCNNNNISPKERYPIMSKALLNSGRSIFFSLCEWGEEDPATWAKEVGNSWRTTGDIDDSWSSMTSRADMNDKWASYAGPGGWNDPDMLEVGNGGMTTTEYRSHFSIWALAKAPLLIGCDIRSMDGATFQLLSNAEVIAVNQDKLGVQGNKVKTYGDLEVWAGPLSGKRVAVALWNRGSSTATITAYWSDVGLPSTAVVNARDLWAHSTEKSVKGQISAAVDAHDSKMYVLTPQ
# Nucleoprotein (Lymphocytic choriomeningitis virus (strain Armstrong)), sequence (P09992 whole entry, looked up): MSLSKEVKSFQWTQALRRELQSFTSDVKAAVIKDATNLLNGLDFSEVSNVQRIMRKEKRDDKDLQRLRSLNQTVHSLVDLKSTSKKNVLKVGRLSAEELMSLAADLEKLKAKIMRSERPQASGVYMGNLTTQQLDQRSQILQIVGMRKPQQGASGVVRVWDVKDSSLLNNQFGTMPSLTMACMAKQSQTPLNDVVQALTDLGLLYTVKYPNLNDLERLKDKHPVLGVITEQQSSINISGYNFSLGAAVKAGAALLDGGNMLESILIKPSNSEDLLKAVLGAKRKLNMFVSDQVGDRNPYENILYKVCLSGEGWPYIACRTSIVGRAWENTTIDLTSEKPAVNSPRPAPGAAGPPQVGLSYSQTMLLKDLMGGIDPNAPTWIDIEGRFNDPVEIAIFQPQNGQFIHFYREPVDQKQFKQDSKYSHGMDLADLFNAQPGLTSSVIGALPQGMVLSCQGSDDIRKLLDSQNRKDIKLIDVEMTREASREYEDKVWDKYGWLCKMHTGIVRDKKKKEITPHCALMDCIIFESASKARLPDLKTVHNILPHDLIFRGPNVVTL
# Glucocorticoid receptor (Homo sapiens), sequence (P04150 whole entry, looked up, the tested form may be a part): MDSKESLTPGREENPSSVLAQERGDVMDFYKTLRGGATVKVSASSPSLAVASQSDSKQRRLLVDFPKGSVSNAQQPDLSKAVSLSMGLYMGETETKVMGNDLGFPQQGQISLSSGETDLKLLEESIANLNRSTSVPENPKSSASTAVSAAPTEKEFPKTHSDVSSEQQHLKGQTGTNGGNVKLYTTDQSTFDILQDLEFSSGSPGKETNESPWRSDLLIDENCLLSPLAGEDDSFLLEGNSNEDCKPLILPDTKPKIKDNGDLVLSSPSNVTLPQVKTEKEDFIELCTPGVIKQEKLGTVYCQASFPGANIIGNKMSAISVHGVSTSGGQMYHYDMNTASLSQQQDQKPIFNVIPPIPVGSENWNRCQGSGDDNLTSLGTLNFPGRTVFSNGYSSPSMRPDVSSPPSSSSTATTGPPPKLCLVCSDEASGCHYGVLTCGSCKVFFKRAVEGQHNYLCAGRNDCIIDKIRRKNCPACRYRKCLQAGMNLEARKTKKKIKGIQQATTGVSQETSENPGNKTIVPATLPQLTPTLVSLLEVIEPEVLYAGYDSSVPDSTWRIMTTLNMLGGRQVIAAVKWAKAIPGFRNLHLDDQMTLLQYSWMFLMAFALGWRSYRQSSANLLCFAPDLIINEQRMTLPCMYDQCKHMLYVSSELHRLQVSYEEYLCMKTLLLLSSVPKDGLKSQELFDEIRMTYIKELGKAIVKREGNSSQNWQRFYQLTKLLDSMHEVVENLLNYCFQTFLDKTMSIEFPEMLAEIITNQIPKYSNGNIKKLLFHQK
# Cytochrome P450 3A4 (Homo sapiens), sequence (P08684 whole entry, looked up): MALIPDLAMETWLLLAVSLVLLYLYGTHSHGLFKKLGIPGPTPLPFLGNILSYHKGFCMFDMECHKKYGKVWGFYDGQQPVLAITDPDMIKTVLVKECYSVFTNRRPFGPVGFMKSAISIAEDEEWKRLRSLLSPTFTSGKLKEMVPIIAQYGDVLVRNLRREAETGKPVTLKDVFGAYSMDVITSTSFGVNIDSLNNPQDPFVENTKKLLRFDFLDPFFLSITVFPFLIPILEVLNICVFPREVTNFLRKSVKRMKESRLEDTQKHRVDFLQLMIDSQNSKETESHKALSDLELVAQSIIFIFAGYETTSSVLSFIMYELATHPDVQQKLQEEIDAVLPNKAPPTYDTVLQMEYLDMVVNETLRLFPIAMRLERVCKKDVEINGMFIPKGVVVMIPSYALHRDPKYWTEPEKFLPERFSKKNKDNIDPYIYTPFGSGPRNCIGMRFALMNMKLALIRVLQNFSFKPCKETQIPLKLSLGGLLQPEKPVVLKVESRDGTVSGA
# DNA dC->dU-editing enzyme APOBEC-3G (Homo sapiens), sequence (Q9HC16 whole entry, looked up): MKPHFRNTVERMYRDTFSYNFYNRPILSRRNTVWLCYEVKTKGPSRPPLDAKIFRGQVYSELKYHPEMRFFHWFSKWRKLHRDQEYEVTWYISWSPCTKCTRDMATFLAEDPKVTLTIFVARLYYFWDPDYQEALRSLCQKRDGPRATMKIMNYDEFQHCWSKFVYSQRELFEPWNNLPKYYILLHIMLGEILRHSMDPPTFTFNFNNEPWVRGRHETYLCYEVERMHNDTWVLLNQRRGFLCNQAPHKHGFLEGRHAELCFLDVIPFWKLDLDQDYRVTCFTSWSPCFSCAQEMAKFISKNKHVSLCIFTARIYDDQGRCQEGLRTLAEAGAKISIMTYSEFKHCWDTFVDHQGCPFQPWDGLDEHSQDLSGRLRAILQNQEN
# Cytochrome P450 2C19 (Homo sapiens), sequence (P33261 whole entry, looked up): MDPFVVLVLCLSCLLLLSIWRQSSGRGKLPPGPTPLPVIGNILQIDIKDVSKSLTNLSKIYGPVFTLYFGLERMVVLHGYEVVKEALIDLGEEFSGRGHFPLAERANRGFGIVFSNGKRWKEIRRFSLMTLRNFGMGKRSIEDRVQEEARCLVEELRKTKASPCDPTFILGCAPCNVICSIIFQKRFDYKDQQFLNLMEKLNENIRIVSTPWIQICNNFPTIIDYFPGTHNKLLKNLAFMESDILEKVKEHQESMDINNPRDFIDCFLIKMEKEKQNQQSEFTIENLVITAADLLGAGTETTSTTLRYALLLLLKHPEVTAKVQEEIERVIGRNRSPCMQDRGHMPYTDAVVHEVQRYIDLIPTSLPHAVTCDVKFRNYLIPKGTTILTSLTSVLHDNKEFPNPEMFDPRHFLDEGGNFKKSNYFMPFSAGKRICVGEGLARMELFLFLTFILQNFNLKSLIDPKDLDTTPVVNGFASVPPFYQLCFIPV
# Cytochrome P450 1A2 (Homo sapiens), sequence (P05177 whole entry, looked up): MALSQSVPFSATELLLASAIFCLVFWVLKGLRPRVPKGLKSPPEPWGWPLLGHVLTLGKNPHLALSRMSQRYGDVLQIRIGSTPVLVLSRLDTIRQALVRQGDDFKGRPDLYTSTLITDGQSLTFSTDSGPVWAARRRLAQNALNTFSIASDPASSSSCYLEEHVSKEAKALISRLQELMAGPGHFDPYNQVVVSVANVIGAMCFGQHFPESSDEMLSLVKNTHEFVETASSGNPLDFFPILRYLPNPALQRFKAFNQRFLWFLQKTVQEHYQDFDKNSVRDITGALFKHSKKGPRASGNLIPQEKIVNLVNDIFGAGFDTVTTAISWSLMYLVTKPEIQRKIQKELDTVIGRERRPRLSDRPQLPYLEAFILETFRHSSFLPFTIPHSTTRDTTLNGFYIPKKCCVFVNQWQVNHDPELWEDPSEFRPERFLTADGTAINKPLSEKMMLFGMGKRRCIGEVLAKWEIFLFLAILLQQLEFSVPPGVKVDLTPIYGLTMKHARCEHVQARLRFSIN
# 3',5'-cyclic-AMP phosphodiesterase 4B (Homo sapiens), sequence (Q07343 whole entry, looked up): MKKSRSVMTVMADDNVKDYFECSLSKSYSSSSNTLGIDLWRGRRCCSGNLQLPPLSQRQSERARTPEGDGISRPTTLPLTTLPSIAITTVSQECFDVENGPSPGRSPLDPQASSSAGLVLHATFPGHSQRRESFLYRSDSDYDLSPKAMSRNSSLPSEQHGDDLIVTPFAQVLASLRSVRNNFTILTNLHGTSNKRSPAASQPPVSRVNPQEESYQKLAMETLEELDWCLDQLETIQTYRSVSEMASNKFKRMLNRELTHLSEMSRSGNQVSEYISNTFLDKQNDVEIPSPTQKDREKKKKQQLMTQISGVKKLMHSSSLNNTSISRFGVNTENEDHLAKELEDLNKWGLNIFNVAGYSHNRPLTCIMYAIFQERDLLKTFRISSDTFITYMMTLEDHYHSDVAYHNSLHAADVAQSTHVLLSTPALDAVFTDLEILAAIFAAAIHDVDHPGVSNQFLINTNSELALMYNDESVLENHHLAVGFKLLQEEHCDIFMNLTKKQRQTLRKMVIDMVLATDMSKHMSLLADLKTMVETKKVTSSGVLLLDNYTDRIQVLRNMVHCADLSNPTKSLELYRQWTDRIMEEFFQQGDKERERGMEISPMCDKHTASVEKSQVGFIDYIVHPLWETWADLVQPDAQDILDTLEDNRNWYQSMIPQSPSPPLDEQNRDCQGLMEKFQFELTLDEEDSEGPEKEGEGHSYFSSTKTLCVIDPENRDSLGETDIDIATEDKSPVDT
# Cytochrome P450 2C9 (Homo sapiens), sequence (P11712 whole entry, looked up): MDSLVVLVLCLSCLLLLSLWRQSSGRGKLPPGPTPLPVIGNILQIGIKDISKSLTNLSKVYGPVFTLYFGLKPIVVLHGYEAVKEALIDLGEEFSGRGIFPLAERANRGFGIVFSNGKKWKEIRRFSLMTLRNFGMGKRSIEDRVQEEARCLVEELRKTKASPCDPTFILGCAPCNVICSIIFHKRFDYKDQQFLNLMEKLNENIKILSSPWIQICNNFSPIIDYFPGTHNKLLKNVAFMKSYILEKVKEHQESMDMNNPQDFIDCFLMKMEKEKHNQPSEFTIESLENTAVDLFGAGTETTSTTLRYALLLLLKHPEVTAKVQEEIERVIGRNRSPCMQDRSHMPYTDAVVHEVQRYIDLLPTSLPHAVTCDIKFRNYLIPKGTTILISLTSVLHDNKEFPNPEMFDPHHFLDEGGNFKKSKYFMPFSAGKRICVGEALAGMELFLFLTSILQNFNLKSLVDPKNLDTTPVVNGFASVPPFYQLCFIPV
compound,measurement,setting,value
COC(=O)[C@H]1[C@H]2C[C@@H]3c4[nH]c5ccccc5c4CCN3C[C@H]2C[C@@H](OC(=O)c2cc(OC)c(OC)c(OC)c2)[C@@H]1OC,Potency,[1],inactive
same,Potency,[2],inactive
same,Potency,[3],inactive
same,Potency,[4],inactive
same,outcome,[5],inactive
same,outcome,[6],inactive
same,Potency,[7],inactive
same,Potency,[8],11.2 µM (active)
same,Potency,[9],inactive
same,Potency,[10],inactive
NC[C@@H]1O[C@H](C23CC4CC(CC(C4)C2)C3)Cc2c1ccc(O)c2O,outcome,[11],inactive
same,outcome,[12],inactive
same,outcome,[13],inactive
same,Potency,[1],inactive
same,Potency,[2],inactive
same,Potency,[3],inactive
Nc1ncnc2c1ncn2[C@@H]1O[C@H](CO)C[C@@H]1O,Potency,[1],inactive
same,Potency,[2],inactive
same,Potency,[14],inactive
COc1cc(Cl)cn2c(-c3cccc(NC4CNC4)n3)cnc12,Potency,[1],inactive
same,Potency,[2],21.7 µM (active)
same,Potency,[14],inactive
NC(=O)c1c[nH]c2ccccc12,Potency,[1],inactive
same,Potency,[2],inactive
same,Potency,[14],inactive
COc1c2ccoc2c(OC[C@@H](O)C(C)(C)OC)c2oc(=O)ccc12,Potency,[1],inactive
same,Potency,[2],inactive
same,Potency,[14],inactive
COCCCCC(=NOCCN)c1ccc(C(F)(F)F)cc1,outcome,[11],inactive
same,outcome,[12],inactive
same,Potency,[1],inactive
same,Potency,[2],1.93 µM (active)
same,Potency,[3],38.5 µM (active)
COc1cc2c(cc1-c1c(C)noc1C)ncc1[nH]c(=O)n([C@H](C)c3ccccn3)c12,Potency,[1],13.7 µM (active)
same,Potency,[2],17.2 µM (active)
same,Potency,[14],9.68 µM (active)
same,Potency,[10],inactive
same,"activity change, negative = inhibition",[15],-29%
CC(=O)/C=C/C1C(C)=CCC(C)C1(C)C (centres undefined),Potency,[1],inactive
same,Potency,[2],inactive
same,Potency,[14],inactive
C=C[C@H]1CN2CC[C@@H]1C[C@@H]2[C@@H](O)c1ccnc2ccc(OC)cc12,outcome,[11],inactive
same,outcome,[12],inactive
same,Potency,[1],inactive
same,Potency,[2],inactive
same,Potency,[3],inactive
COc1ccc(CCC(=O)c2c(O)cc(O[C@@H]3O[C@H](CO)[C@@H](O)[C@H](O)[C@@H]3O[C@@H]3O[C@@H](C)[C@H](O)[C@@H](O)[C@@H]3O)cc2O)cc1O,Potency,[1],7.69 µM (active)
same,Potency,[2],5.44 µM (active)
same,Potency,[14],6.11 µM (active)
CC#CCn1c(N2CCC[C@@H](N)C2)nc2c1c(=O)n(Cc1nc(C)c3ccccc3n1)c(=O)n2C,Potency,[1],inactive
same,Potency,[2],inactive
same,Potency,[14],inactive
same,Potency,[4],inactive
same,outcome,[5],inactive
same,Potency,[16],inactive
same,outcome,[6],inactive
same,Potency,[10],inactive
same,"activity change, negative = inhibition",[15],-18.4% and -12.2%
COc1cccc2c1cc([N+](=O)[O-])c1c(C(=O)O)cc3c(c12)OCO3,Potency,[17],31.6 µM (active)
same,Potency,[18],> 46 µM (inactive)
same,Potency,[19],> 46 µM (inactive)
same,outcome,[20],inactive
same,Potency,[21],inactive
same,Potency,[22],inactive
same,Potency,[23],inactive
same,Potency,[24],inactive
same,Potency,[25],inactive
same,Potency,[26],inactive
same,outcome,[27],inactive
same,Potency,[28],inactive
same,Potency,[1],inactive
same,Potency,[2],inactive
same,Potency,[14],inactive
same,Potency,[29],inactive
COc1cc2ncn(-c3cc(OCc4ccccc4S(C)(=O)=O)c(C#N)s3)c2cc1OC,Potency,[1],inactive
same,Potency,[2],27.3 µM (active)
same,Potency,[14],inactive
same,Potency,[10],inactive
CCN(CC)CCCCCCCCOC(=O)c1cc(OC)c(OC)c(OC)c1,outcome,[11],inactive
same,outcome,[12],inactive
same,outcome,[13],inactive
same,Potency,[1],inactive
same,Potency,[2],inactive
same,Potency,[3],inactive
